Sampled rows, rich in hits. Any-hit rate of the full collection: about 1.6%.
eIF4E 4G PPI: eIF4E/eIF4G interaction inhibition in translation initiation; P63073+Q04637; TR-FRET eIF4E-eIF4GI(517-606) binding, 2 h; inhibition, % at 21.7 µM; hit rate 0.37% among 220,000; AID 782;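 active = inhibition above about 30%, limit read from the data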;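 note: 0% = full FRET control wells and 100% = background wells lacking eIF4GI fragment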
Target sequence (P63073 whole entry, looked up, the tested form may be a part): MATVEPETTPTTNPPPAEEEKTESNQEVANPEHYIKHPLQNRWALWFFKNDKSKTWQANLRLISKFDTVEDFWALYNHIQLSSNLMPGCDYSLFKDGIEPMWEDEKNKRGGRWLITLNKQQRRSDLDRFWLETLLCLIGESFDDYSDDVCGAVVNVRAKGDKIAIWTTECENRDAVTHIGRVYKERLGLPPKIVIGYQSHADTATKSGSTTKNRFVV
Target sequence (Q04637 whole entry, looked up, the tested form may be a part): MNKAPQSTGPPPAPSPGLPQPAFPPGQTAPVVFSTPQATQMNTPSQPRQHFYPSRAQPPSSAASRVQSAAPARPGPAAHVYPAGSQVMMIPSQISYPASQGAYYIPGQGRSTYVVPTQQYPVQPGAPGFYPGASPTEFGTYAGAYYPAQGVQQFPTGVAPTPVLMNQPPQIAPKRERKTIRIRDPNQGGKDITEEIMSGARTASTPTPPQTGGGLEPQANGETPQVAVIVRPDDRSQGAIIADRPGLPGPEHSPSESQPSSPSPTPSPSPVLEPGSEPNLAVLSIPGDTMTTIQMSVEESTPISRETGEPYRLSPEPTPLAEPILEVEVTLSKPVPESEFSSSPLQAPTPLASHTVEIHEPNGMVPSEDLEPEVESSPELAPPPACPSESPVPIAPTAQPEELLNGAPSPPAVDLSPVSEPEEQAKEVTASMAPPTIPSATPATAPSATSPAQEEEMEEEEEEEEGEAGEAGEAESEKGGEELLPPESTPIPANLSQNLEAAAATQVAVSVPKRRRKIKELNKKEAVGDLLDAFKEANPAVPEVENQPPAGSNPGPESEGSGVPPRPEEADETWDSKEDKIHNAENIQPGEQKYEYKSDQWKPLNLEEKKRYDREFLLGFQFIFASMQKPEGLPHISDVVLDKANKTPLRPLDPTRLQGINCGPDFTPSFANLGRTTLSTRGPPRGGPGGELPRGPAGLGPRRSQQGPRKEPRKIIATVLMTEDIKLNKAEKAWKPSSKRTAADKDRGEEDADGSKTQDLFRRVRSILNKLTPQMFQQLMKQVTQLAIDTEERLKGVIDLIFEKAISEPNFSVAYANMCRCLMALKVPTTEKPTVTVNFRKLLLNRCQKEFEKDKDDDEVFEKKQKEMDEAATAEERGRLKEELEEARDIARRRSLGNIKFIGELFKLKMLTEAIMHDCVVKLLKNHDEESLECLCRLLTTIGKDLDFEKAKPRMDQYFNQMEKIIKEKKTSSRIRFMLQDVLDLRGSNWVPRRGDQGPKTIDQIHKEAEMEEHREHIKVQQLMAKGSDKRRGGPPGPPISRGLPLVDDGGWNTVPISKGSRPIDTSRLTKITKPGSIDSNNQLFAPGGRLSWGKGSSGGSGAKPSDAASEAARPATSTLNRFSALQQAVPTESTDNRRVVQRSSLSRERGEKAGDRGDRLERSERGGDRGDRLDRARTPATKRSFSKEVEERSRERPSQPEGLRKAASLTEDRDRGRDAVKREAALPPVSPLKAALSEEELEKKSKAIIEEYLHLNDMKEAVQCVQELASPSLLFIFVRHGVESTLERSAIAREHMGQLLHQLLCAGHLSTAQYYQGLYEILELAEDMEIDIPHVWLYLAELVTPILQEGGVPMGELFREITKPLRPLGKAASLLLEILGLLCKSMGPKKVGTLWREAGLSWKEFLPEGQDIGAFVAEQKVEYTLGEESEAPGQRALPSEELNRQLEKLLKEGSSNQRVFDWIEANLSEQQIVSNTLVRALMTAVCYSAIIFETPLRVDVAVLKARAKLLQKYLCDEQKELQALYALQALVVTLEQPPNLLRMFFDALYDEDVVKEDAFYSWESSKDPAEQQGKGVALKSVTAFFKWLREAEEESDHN
eIF4H FP inh: inhibitors of RNA binding by human eIF4H | Q15056 | eIF4H fluorescence polarization binding assay | inhibition, % at 35 µM | hit rate 0.94% among 290,000 | AID 2012;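 note: calls also rest on retests at 20 µM and on dose response follow-up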
PABP polyA inh: blocks human PABP binding to poly(A) RNA. fluorescence polarization. inhibition, % at 35 µM. hit rate 1% among 290,000. AID 2014;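 note: calls also rest on retests at 20 µM and on dose response follow-up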
PABP1 MLLE inh: inhibitors of microRNA-mediated deadenylation, human PABP1 MLLE binding; inhibition, % at 20 µM; hit rate 0.36% among 360,000; AID 588489; GST-MLLE / FITC-PAM2 fluorescence polarization; in the data active = inhibition above about 35%, passing the limit was not always enough;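 note: plate controls were DMSO wells with GST-MLLE for no effect and wells lacking GST-MLLE protein for full effect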
PERK inh: human PERK inhibition, primary cell-based screen | Q9NZJ5 | AID 1416 | CHO PERK-DD fusion, SEAP luminescence translation reporter | inhibition, % at 5.6 µM | hit rate 0.17% among 220,000;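 active = inhibition above the mean inhibition of all tested compounds plus 3 SD, set separately per screening campaign, cut at about 2.9% in these data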;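 note: PERK kinase domain activated by AP20187 dimerizer at 100 nM; 0% = DMSO with dimerizer and 100% = rapamycin at 8.4 µM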
The depositor's hits bear a star; i = inactive; u = inconclusive; x = not tested or not shown; + = active, no number; [ ] = another dose, or the depositor's remark. Unless noted, the rule behind the calls is not given here.

SMILES	eIF4E 4G PPI	eIF4H FP inh	PABP polyA inh	PABP1 MLLE inh	PERK inh
CC1CCCCN1c1nnc(NC(=O)c2cc(-c3ccc(Br)cc3)on2)s1 (stereo unspecified)	1.1	87.0*	+	-6.5	0.4
Oc1nc(Nc2cccc(Cl)c2)sc1/C=C1\C=Nc2ccccc21	4.4	4.2	5.1	-21.8	0.6
CCCCCN1C=CC(=C2C(=O)c3ccccc3C2=O)C=C1	3.4	88.4*	1.7*	-3.4	-0.1
N#Cc1c(N)n(-c2ccc(N)cc2)c2nc3ccccc3nc12	2.0	-1.2	6.6	11.3	-0.5
CCN(CC(=O)NCc1ccc(F)cc1)C(=O)COc1ccc2ccccc2c1	2.9	-17.7	3.6	-4.6	-0.5
O=C(CCCSc1nc2ccccc2c(=O)[nH]1)c1ccc(F)cc1	0.9	83.9*	-3.2	-12.7	0.0
COc1cc2c(cc1OC)CN(C(=O)CCN1C(=O)C3CCCCC3C1=O)CC2 (stereo unspecified)	1.2	6.2*	74.6*	5.0	0.6
O=C(NCc1ccc(Cl)cc1)c1ccc(CNc2c(N3CCCC3)c(=O)c2=O)cc1	56.6*	2.9	-3.6	-1.8	0.3
COc1cc(C#N)ccc1OCC(=O)NCc1cccs1	-1.1	1.9*	71.6	9.1	1.1
CCCCN1C(=O)C(CC(=O)NC(c2ccccc2)c2ccccc2)CC(C(=O)N(CC)CC)=C1C (stereo unspecified)	x	x	x	2.0	x
COc1ccc(NC(=O)c2csc(Cc3ccccc3)n2)cc1	11.6	-3.6	5.4	-1.8	-0.3
CC(C)c1nc(SCC(=O)Nc2ccc(N3CCOCC3)cc2)c2ccccc2n1	5.7	-1.2	-1.4	45.1*	-1.6
Cn1c(SCC(=O)N/N=C/C=C\c2ccco2)nc2ccccc21	5.1	90.3*	55.6*	-14.4	-0.8
O=C(CN(C(=O)c1csnn1)c1ccccc1)NCc1ccc2c(c1)OCO2	x	2.3	6.4	25.8	x
CC(C)CCN1C(=O)c2ccc(C(=O)Nc3ccc(O)cc3C(=O)O)cc2C1=O	x	81.1*	55.1*	1.7	x
O=C(O)CN1C(=O)/C(=C\c2ccccc2OCc2ccc(Cl)cc2Cl)SC1=S	x	15.2	21.6	8.3	x
CCOC(=O)/C(C#N)=C/c1cccc([N+](=O)[O-])c1	-1.8	-1.6	0.7	3.5	1.4
CCCCn1cnc2c(=S)nc(N)[nH]c21	-3.2	-9.1	4.3	25.4	-0.5
Cc1c(C=O)c2ccccn2c1C(=O)c1cccs1	1.1	94.1*	15.7*	31.8	-0.7
CCOC(=O)c1c(N)sc2c(O)c(Br)ccc12	39.1*[fluorescence artefact?]	-2.1	2.9	-3.8	2.8
COc1ccc(CN2C(=O)CCC2(C)C(=O)NC2CCCC2)c(OC)c1 (stereo unspecified)	4.6	7.8	-10.7	-7.8	0.5
COc1cc(-c2ccc(Nc3ccccc3C(=O)O)c(OC)c2)ccc1Nc1ccccc1C(=O)O	77.8*	91.0*	94.2*	-7.6	0.5
N#CC1=C(N)N(c2ccccc2)C(=O)C1	-4.5	31.7	54.0*	-1.3	0.1
O=C(CSc1ncnc2sc3c(c12)CCC3)N1CCOCC1	x	62.1*	30.6	12.3	x
Cc1cc[n+](-c2[nH]c(=O)sc2/C=N/N=C(\[O-])c2ccncc2)cc1	x	99.8*	73.9*	40.6*	x
SMILES	eIF4E 4G PPI	eIF4H FP inh	PABP polyA inh	PABP1 MLLE inh	PERK inh
COC(=O)C1=C(C)N(Cc2ccccc2)C(=NCCCCO)N[C@H]1c1ccccc1	x	28.1	84.3*	x	x
CCOc1ccc(N=C/C=C/c2ccccc2)c(O)c1	-2.7	u	119.2*	-8.4	0.1
CC(=O)Nc1ccc2ccccc2c1	5.5	-3.1	-0.9	0.5	-0.5
O=C(OCn1nnc2ccccc2c1=O)c1cc2ccccc2o1	97.8*	-7.3	6.5	-0.5	x
CC(C)CC(COCc1ccc(Cl)cc1)N1CCN(C(=O)c2ccc(Cl)cc2Cl)CCC1=O (stereo unspecified)	3.6	10.3	-1.0	3.6	-0.3
COC(=O)C(NC(=O)CCC(=O)NC(C(=O)OC)c1ccccc1)c1ccccc1 (stereo unspecified)	x	6.2	7.6	-2.1	x
Cc1cc(-c2nnc(SCc3ccccn3)o2)no1	-6.0	-15.7	-6.4	-7.0	-0.7
CCc1c(C(C)S(=O)(=O)c2ccccc2)[nH]c(=O)n1CC (stereo unspecified)	-2.3	2.5	-7.0	39.7*	-0.3
CC(=O)Nc1ccc(SC(Sc2ccc(NC(C)=O)cc2)c2ccccc2)cc1	x	x	x	19.9	x
S=c1[nH]nc(-c2ccco2)n1/N=C/C=C/c1ccco1	2.0	91.5	-1.2	-7.6	1.3
Cc1cccc(OCc2nc(C#N)c(N3CCCC3)o2)c1	-0.2	-5.4	-0.9	2.0	0.1
CCN(CC)c1ccc(C=C(c2nnnn2-c2ccc(C)cc2)c2nnnn2-c2ccc(C)cc2)cc1	2.8	53.3*	-20.4	-71.3	-1.2
CCOCCCNC(=O)C1CCCN1C(=O)Nc1ccccc1[N+](=O)[O-] (stereo unspecified)	-0.8	1.3	0.9	7.9	-0.5
O=C(c1ccco1)[C@@H]1[C@@H]2C(=O)N(c3ccc(F)cc3)C(=O)[C@@H]2C2c3ccccc3C=CN21 (stereo partly specified)	-1.9	70.0	44.2*	x	3.0*
Oc1c(Br)cc(Br)cc1C=Nc1cccnc1	x	32.5	30.9	39.2*	x
O=[N+]([O-])c1c(NCCCO)cc(SCc2ccco2)c2nonc12	-0.6	u	-13.9	41.0*	-0.8
CCOC(=O)c1c(-c2ccco2)csc1NC(=O)CSc1nnc(N)s1	-8.0	53.9*	8.0	-8.2	0.9
CC1(OC(=O)CCc2ccccc2)C(=O)C=C2C=C(c3ccc(C#N)cc3)N(CC3CC3)C=C2C1=O (stereo unspecified)	3.6	34.0	26.4	18.7	x
Cc1ccc(S(=O)(=O)C2CCCCC2=O)cc1 (stereo unspecified)	12.0	-3.3	3.6	0.3	0.9
O=C(Nc1ccc2ncccc2c1)c1ccccc1Cl	1.7	0.4	73.9*	-132.2	0.3
Cc1ccc(NC(=O)C2C3CCCC2C3c2ccccc2)cc1C (stereo unspecified)	-3.2	u	66.8*	-4.6	0.4
O=C(N/N=C/c1ccccn1)c1cc(-c2ccc(Cl)s2)[nH]n1	x	-6.1	-6.9	-4.7	x
CC(C)Cc1ccc(C(C)C(=O)N2CCOCC2)cc1 (stereo unspecified)	5.9	-8.7	0.9	-8.8	1.1
CC1CC(=O)c2c(cc3c(-c4c(O)cc(O)c5c(O)c6c(cc45)OC(C)CC6=O)c(O)cc(O)c3c2O)O1 (stereo unspecified)	26.9	100.2*	91.8*	-8.5	1.6
CCCCNC(=O)CC1S/C(=N/N=C/c2ccc(OC)cc2)NC1=O (stereo unspecified)	-2.0	10.4*	84.5	-13.9	0.6
Cc1ccc(CNC(=O)c2ccc(N3CCc4ccccc43)c([N+](=O)[O-])c2)cc1	54.9*	2.6	2.4	7.4	0.2
Cc1ccc(-c2ccc(OCC(=O)N3CCOCC3)cc2)cc1	-0.3	-8.8	-4.0	-6.5	0.3
CC1CN(c2ccc(Oc3ccccc3)cc2)c2nc3c(c(=O)n(CC(N)=O)c(=O)n3C)n2C1 (stereo unspecified)	95.4*	-1.0	-2.9	-1.1	x
O=C(c1ccco1)[C@@H]1[C@@H]2C(=O)N(c3ccccc3)C(=O)[C@@H]2C2c3ccccc3C=CN21 (stereo partly specified)	x	53.7	34.0	37.0	0.2
O=C(O)c1cccc(Cn2c(Cl)c(/C=N/NC(=O)c3ccccc3)sc2=O)c1	5.8	-5.9	3.7	-105.4	0.5

From PubChem BioAssay
